Compound activity (PubChem)
MITF primary – inhibitors of human MITF. O75030. AlphaScreen MITF homodimerization, bead proximity signal. inhibition, % at 2.6 µM. 650,000 tested, 0.91% active; in the data active = inhibition above about 50%;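 note: 0% = vehicle wells with protein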
TEAD-YAP inh – TEAD-YAP interaction inhibition | 640,000 tested, 1.4% active | AID 1259422 | HEK-TIYL cells, TEAD-Gal4/YAP UAS-luciferase luminescence | inhibition, % at 9.12 µM; in the data active = inhibition above about 32%;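 note: 0% = median of test compound wells and 100% = reference inhibitor wells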
GPR151 activ – human GPR151 activation; PathHunter beta-arrestin GPR151 cells, luminescence; activation, % at 11.2 µM; 650,000 tested, 1% active; AID 1508602; in the data active = activation above about 4.9%;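 note: 0% = median of compound wells and 100% = cells with positive control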
Target sequence (Q8TDV0 whole entry, looked up): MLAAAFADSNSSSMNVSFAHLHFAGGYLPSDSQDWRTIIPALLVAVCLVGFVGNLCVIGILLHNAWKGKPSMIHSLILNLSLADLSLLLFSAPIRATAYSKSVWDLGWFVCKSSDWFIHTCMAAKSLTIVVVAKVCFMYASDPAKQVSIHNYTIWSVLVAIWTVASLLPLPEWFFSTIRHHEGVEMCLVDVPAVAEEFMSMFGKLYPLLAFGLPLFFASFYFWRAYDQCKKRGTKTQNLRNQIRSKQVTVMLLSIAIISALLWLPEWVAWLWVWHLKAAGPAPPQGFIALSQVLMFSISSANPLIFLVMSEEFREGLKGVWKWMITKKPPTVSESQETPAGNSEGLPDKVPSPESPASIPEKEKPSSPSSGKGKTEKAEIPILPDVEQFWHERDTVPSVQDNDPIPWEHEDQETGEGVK
FBW7 act – activators of human E3 ligase FBW7. Q969H0. AlphaScreen FBW7–phospho-cyclin E peptide binding, activator screen. 650,000 tested, 0.13% active. normalized activity (activation), % at 26.1 µM; in the data active = normalized activity above about 1.9%;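 note: purified mutant Fbw7 with reduced substrate affinity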
* marks the source's active call; other numbers are inactive results. Most compounds without a hit are left out; they make up all but 3.4% or so of the library.

SMILES	MITF primary	TEAD-YAP inh	GPR151 activ	FBW7 act
COc1ccc(CC(=O)Nc2cc(Nc3ccccc3C(=O)NC[C@H](O)C(=O)N(C)C)ccn2)cc1	27.4	-3.0	0.1	-0.1
O=C1CN(S(=O)(=O)c2ccc3[nH]c4c(c3c2)CCCC4)c2ccccc2N1	-14.8	61.8*	0.5	0.1
O=[N+]([O-])c1cccc(CN2CCN(Cc3cc(Br)ccc3O)CC2)c1	65.3*	9.5	0.4	0.0
O=[N+]([O-])c1ccc(N2CCN(c3ccc([N+](=O)[O-])c4cccnc34)CC2)cc1	21.1	0.7	-0.5	2.3*
CN1C/C(=C/c2ccc(O)cc2)C(=O)/C(=C/c2ccc(O)cc2)C1	3.0	-4.2	0.5	0.2
CCOC(=O)C1=C(C)N=C2SCC(=O)N2C1c1ccc(OC)c2ccccc12 (stereo not given)	2.2	7.4	2.4	-0.1
O=C(c1ccc(N2CCCCC2)c([N+](=O)[O-])c1)N1CCOCC1	2.0	-10.3	0.1	0.0
COc1cc(C(=O)N2N=C(C3CC3)CC2(O)C(F)(F)F)cc(OC)c1OC (stereo not given)	-1.3	10.1	-1.1	0.1
CC(C)CC(C(=O)N1C(=O)c2cccc(N)c2C1=O)N1C(=O)c2ccccc2C1=O (stereo not given)	2.9	7.9	-0.2	0.0
Cc1cc(Nc2ccc(N3CCOCC3)cc2)nc(Nc2ccc(N3CCOCC3)cc2)n1	33.4	4.9	-1.9	-0.3
CCc1ccccc1-n1c(SCC(=O)Nc2nccs2)nnc1-c1cccnc1	5.6	56.6*	0.4	-0.1
CC(=O)NC(C(=O)OCC(=O)N(c1ccccc1)c1ccccc1)C(C)C (stereo not given)	8.0	-6.9	-0.3	0.0
CN(C)c1ccc(CN2CCN(Cc3ccc4c(c3)OCO4)CC2)cc1	52.8*	-5.1	-1.2	-0.4
O=C(Nc1ccc(S(=O)(=O)N2CCCCC2c2cccnc2)cc1)c1cccc([N+](=O)[O-])c1 (stereo not given)	3.1	29.3	0.4	-0.1
CN1CCN(c2ccc(-c3cncc(/C=C/c4ccccc4)n3)cn2)CC1	-19.2	41.2*	0.0	-0.1
COc1ccc(N2CC(C(=O)NCCc3ccccc3)CC2=O)cc1 (stereo not given)	-55.5	-5.6	0.3	-0.2
O=C(Nc1ccc(Cl)c(C(F)(F)F)c1)c1ccc(NC(=O)C2CCCO2)cc1 (stereo not given)	13.1	34.1*	0.7	0.1
COc1ccc2c(c1)OC/C(=C\c1ccc(OC)c(O)c1)C2=O	0.7	41.8*	0.1	0.8
Cc1cnc(C(=O)N2CCCC(c3nc(C)ncc3-c3ccncc3)C2)cn1 (stereo not given)	14.0	-17.8	-1.2	0.3
CN1CCN(c2ccc(-c3cccc(Cl)c3)cn2)CC1	7.7	54.3*	-4.6	0.5
C=CCNCCOCCOc1ccc(C(C)(C)C)cc1C	8.9	0.1	-1.3	0.0
N#Cc1cc(-c2ccnc(Nc3ccc(N4CCNCC4)cc3)n2)cc(N2CCOCC2)c1	-3.3	31.9*	-0.2	-0.7
CC(C)(C)c1ccc(C(=O)NCCOc2ccccc2Cl)cc1	12.5	66.3*	2.2	0.2
COC(=O)CCC(=O)Nc1ccc(-c2nc3ccc(C)cc3s2)cc1	-1.1	72.4*	-1.8	-0.1
Cc1c(C)n(C(=O)C(C)Cl)c2ccccc12 (stereo not given)	6.8	1.1	0.5	0.2
SMILES	MITF primary	TEAD-YAP inh	GPR151 activ	FBW7 act
COCc1cc(C)c2c(n1)sc1c2nnn2c3ccccc3nc12	8.7	7.7	0.5	0.1
O=C(O)c1ccc(CNc2nc3ccccc3n3cnnc23)cc1	10.1	-1.3	-0.1	0.0
CC[n+]1c(/C=C2\C=Cc3cc(C)ccc3N2C)sc(C)c1C	18.9	60.7*	2.5	-0.3
Nc1nc2ccc(Cc3nc4ccccc4o3)cc2s1	-16.5	-54.0	0.6	-0.5
O=C(Nc1ccc(-c2ccc(NC(=O)c3ccc(Cl)cc3)cc2)cc1)c1ccc(Cl)cc1	-5.6	-12.2	1.5	39.1*
c1ccc(-c2csc(Nc3nc4cc5c(cc4s3)OCO5)n2)nc1	62.2*	90.4*	-1.7	-1.6
CCOC(=O)c1c(NC(C)=O)c2ccccc2n1CC(C)=O	9.5	-10.9	0.3	0.2
CCCN(CCC)CCCNC(=O)C1CCC(=O)N1C(C)C (stereo not given)	0.3	-10.4	1.1	-0.1
O=C(COC(=O)C(Cc1ccc(O)cc1)N1C(=O)c2ccccc2C1=O)c1ccccc1 (stereo not given)	22.6	-16.1	2.2	0.5
OC1CCN(Cc2ccccc2Cl)CC1	17.7	5.0	0.8	-0.2
COc1ccccc1-n1c(CNC(=O)c2cccs2)nnc1SCC(=O)N1CCCc2ccccc21	-23.9	4.0	-1.2	0.1
COc1ccc(CC(=O)Nc2ccccc2C(F)(F)F)cc1	15.5	-1.0	-0.5	0.2
Oc1c(C(c2cccs2)N2CCN(c3ccccc3)CC2)ccc2cccnc12 (stereo not given)	18.4	87.2*	-0.1	-0.3
Cc1cc(-c2cnc(N3CCCC3)nc2C2CCN(C(=O)c3scnc3C)CC2)on1	-4.3	60.4*	1.1	-0.2
CC(=O)Oc1ccc(-c2csc(Nc3ccc(N(C)C)cc3)n2)cc1	17.6	26.1	1.9	-0.1
